Several values for one entry are separate records, joined by “and”; a condition that tells them apart may be missing. Equal entries are not always repeated. Screen size: about 5,500 compounds; about 2,000 (36%) were called active. Roughly 18% stayed inconclusive and do not appear here. No stated cut-off is given here; in the data, active means normalized growth mostly below about 0.91 (no sharp cut-off); inconclusive means no clear call, values can overlap the other calls; inactive means mostly above about 0.92. The list shows a part of the results.
Assay: chemical genetic growth profiling, strain panel (AID 1159580);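 further: tested at 20 µM; growth read once vehicle control cultures reached saturation at 30 °C; 1 = growth at the plate median or of vehicle wells; lower values mean less growth of the strain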
Conditions: growth OD

Measured: normalized growth

C/C=C(/C)C(=O)O[C@H]1CC[C@@]2(C)[C@@H]3CC[C@H]4[C@]5(O)C[C@H](O)[C@@]6(O)[C@@H](CN7C[C@@H](C)CC[C@H]7[C@@]6(C)O)[C@]5(O)C[C@@]42O[C@]13O
inactive: S. cerevisiae deletion strains, locus YBR021W, strain FUR4, active compounds read low 1 | S. cerevisiae deletion strains, locus YBR229C, strain ROT2, active compounds read low 1.01 | S. cerevisiae deletion strains, locus YCL029C, strain bik1, active compounds read low 0.988 | S. cerevisiae deletion strains, locus YDL035C, strain GPR1, active compounds read low 0.991 | S. cerevisiae deletion strains, locus YDL074C, strain BRE1, active compounds read low 0.981 | S. cerevisiae deletion strains, locus YDL101C, strain DUN1, active compounds read low 1.02 | S. cerevisiae deletion strains, locus YDL185W, strain tfp1, active compounds read low 0.966 | S. cerevisiae deletion strains, locus YDL192W, strain arf1, active compounds read low 0.966 | S. cerevisiae deletion strains, locus YDR101C, strain arx1, active compounds read low 0.981 | S. cerevisiae deletion strains, locus YDR162C, strain NBP2, active compounds read low 1.05 | S. cerevisiae deletion strains, locus YDR318W, strain mcm21, active compounds read low 0.987 | S. cerevisiae deletion strains, locus YDR388W, active compounds read low 0.98 | S. cerevisiae deletion strains, locus YDR502C, strain sam2, active compounds read low 0.988 | S. cerevisiae deletion strains, locus YEL061C, strain CIN8, active compounds read low 1 | S. cerevisiae deletion strains, locus YER110C, active compounds read low 0.964 | S. cerevisiae deletion strains, locus YER155C, strain BEM2, active compounds read low 1 | S. cerevisiae deletion strains, locus YER167W, strain BCK2, active compounds read low 0.995 | S. cerevisiae deletion strains, locus YGL078C, strain dbp3, active compounds read low 0.993 | S. cerevisiae deletion strains, locus YGL086W, strain mad1, active compounds read low 0.975 | S. cerevisiae deletion strains, locus YGL248W, strain PDE1, active compounds read low 1.03 | S. cerevisiae deletion strains, locus YGR078C, strain PAC10, active compounds read low 1.05 | S. cerevisiae deletion strains, locus YGR135W, strain pre9, active compounds read low 0.993 | S. cerevisiae deletion strains, locus YGR252W, strain gcn5, active compounds read low 1.11 | S. cerevisiae deletion strains, locus YHR030C, strain SLT2, active compounds read low 0.988 and 0.996 | S. cerevisiae deletion strains, locus YHR079C, strain IRE1 (second series), active compounds read low 0.969 | S. cerevisiae deletion strains, locus YHR079C, strain IRE1, active compounds read low 0.969 | S. cerevisiae deletion strains, locus YHR094C, strain hxt1, active compounds read low 0.981 | S. cerevisiae deletion strains, locus YHR129C, strain ARP1, active compounds read low 0.996 | S. cerevisiae deletion strains, locus YHR200W, strain rpn10, active compounds read low 0.964 | S. cerevisiae deletion strains, locus YIL066C, strain RNR3, active compounds read low 1.01 | S. cerevisiae deletion strains, locus YIL073C, strain SPO22, active compounds read low 0.949 | S. cerevisiae deletion strains, locus YIL125W, strain kgd1, active compounds read low 1 | S. cerevisiae deletion strains, locus YIR030C, strain dcg1, active compounds read low 0.977 | S. cerevisiae deletion strains, locus YJL095W, strain BCK1, active compounds read low 1.05 and 0.999 | S. cerevisiae deletion strains, locus YJL134W, strain LCB3, active compounds read low 0.996 | S. cerevisiae deletion strains, locus YJL168C, strain set2, active compounds read low 0.982 | S. cerevisiae deletion strains, locus YJL187C, strain SWE1 (second series), active compounds read low 1.07 | S. cerevisiae deletion strains, locus YJR043C, strain POL32, active compounds read low 1.02 | S. cerevisiae deletion strains, locus YJR066W, strain TOR1, active compounds read low 0.928 | S. cerevisiae deletion strains, locus YKL009W, strain mrt4, active compounds read low 0.948 | S. cerevisiae deletion strains, locus YKL068W, active compounds read low 0.987 | S. cerevisiae deletion strains, locus YKL085W, strain MDH1 (second series), active compounds read low 0.979 | S. cerevisiae deletion strains, locus YKL085W, strain MDH1, active compounds read low 0.979 | S. cerevisiae deletion strains, locus YKR001C, strain vps1, active compounds read low 0.965 | S. cerevisiae deletion strains, locus YLR039C, strain RIC1, active compounds read low 0.908 | S. cerevisiae deletion strains, locus YLR058C, strain SHM2, active compounds read low 1.01 | S. cerevisiae deletion strains, locus YLR102C, strain apc9, active compounds read low 0.975 | S. cerevisiae deletion strains, locus YLR113W, strain HOG1, active compounds read low 0.995 | S. cerevisiae deletion strains, locus YLR262C, strain YPT6, active compounds read low 0.934 | S. cerevisiae deletion strains, locus YLR268W, strain sec22, active compounds read low 0.97 | S. cerevisiae deletion strains, locus YLR330W, strain CHS5, active compounds read low 0.986 | S. cerevisiae deletion strains, locus YLR342W, strain FKS1 (second series), active compounds read low 1.05 | S. cerevisiae deletion strains, locus YLR371W, strain rom2, active compounds read low 0.982 | S. cerevisiae deletion strains, locus YLR418C, strain cdc73, active compounds read low 0.988 | S. cerevisiae deletion strains, locus YML016C, strain PPZ1, active compounds read low 1 | S. cerevisiae deletion strains, locus YML032C, strain rad52, active compounds read low 1 | S. cerevisiae deletion strains, locus YML124C, strain tub3, active compounds read low 0.984 | S. cerevisiae deletion strains, locus YMR078C, strain ctf18, active compounds read low 0.958 | S. cerevisiae deletion strains, locus YMR223W, strain ubp8, active compounds read low 1 | S. cerevisiae deletion strains, locus YMR263W, strain SAP30, active compounds read low 1.01 | S. cerevisiae deletion strains, locus YMR307W, strain GAS1, active compounds read low 1.15 | S. cerevisiae deletion strains, locus YNL067W, strain RPL9B, active compounds read low 1.03 | S. cerevisiae deletion strains, locus YNL183C, strain NPR1, active compounds read low 0.974 | S. cerevisiae deletion strains, locus YNL233W, strain BNI4, active compounds read low 1.03 | S. cerevisiae deletion strains, locus YNL250W, strain rad50, active compounds read low 0.962 | S. cerevisiae deletion strains, locus YNL271C, strain bni1, active compounds read low 0.994 | S. cerevisiae deletion strains, locus YNL298W, strain CLA4, active compounds read low 0.993 | S. cerevisiae deletion strains, locus YNL307C, strain MCK1, active compounds read low 0.995 | S. cerevisiae deletion strains, locus YNR052C, strain pop2, active compounds read low 1.01 | S. cerevisiae deletion strains, locus YOL012C, strain htz1 0.767 | S. cerevisiae deletion strains, locus YOL147C, strain pex11, active compounds read low 0.991 | S. cerevisiae deletion strains, locus YOR061W, strain CKA2, active compounds read low 1 | S. cerevisiae deletion strains, locus YOR069W, strain VPS5, active compounds read low 0.997 | S. cerevisiae deletion strains, locus YOR136W, strain idh2, active compounds read low 0.981 | S. cerevisiae deletion strains, locus YOR144C, strain elg1, active compounds read low 1.01 | S. cerevisiae deletion strains, locus YOR184W, strain ser1, active compounds read low 0.993 | S. cerevisiae deletion strains, locus YOR231W, strain MKK1, active compounds read low 1.01 | S. cerevisiae deletion strains, locus YOR316C, strain cot1, active compounds read low 0.98 | S. cerevisiae deletion strains, locus YPL256C, strain CLN2, active compounds read low 0.983 | S. cerevisiae deletion strains, locus YPR119W, strain clb2, active compounds read low 0.963 | S. cerevisiae deletion strains, locus YPR141C, strain kar3, active compounds read low 0.981 | S. cerevisiae deletion strains, locus YPR163C, strain tif3, active compounds read low 0.977 | S. cerevisiae deletion strains, locus YPR167C, strain met16, active compounds read low 0.957 | S. cerevisiae deletion strains, strain wtn01, active compounds read low 0.977 | S. cerevisiae strains, strain wild type, active compounds read low 1.01

Reference: PubChem BioAssay AID1159580 (chemical genetic matrix, 2015)
